Results filed as inconclusive are left out. Entries that show only a call come without a potency. Calls of active or inactive are those of the source. Calls follow the shape of the dose curve; as a rule, active = well fitted cell-killing curve with a large enough effect in the repeat runs; inconclusive = weak or mixed curves, or effect the other way; inactive = flat fitted curve, though single readings scatter.

This experiment can be described thus: qHTS RealTime-Glo MT Cell Viability Assay in HepG2 cells - 40 hour (AID 1224870). Also: nearly all actives have a fitted effect of over 50% in size. The following applies: RealTime-Glo luminescence; series mostly up to 76.8 µM. From the text: National Center for Advancing Translational Sciences [NCATS]
NIH Chemical Genomics Center [NCGC]
U.S. Environmental Protection Agency [EPA]
National Institutes of Environmental Health Sciences [NIEHS]
National Toxicology Program [NTP]
U.S. Food and Drug Administration [FDA]
Measure of cell viability is critical in the cell-base assay. Analysis of cell viability is necessary for the characterization of cell responses to cytotoxic drugs and environmental stress. A RealTime-Glo MT Cell Viability Assay to monitor cell viability in real time of continues cell culture during 40 hours of compound treatment was used to screen Tox21 10K library compounds in HepG2 cells. The RealTime-Glo MT Cell Viability Assay is a nonlytic, homogeneous, bioluminescent method to measure cell viability in real time using a simple, plate-based method. The assay involves adding NanoLuc luciferase and a cell-permeant prosubstrate to cells in culture. Viable cells reduce the proprietary prosubstrate to generate a substrate for NanoLuc luciferase. This substrate diffuses from cells into the surrounding culture medium, where it is rapidly used by the NanoLuc Enzyme to produce a luminescent signal. The signal correlates with the number of viable cells, making the assay well suited for cytotoxicity studies.
Tox21 Assay Protocol Summary:
The mixture of HepG2 cell suspension and reagents were dispensed at 600cells/6 ul/well in 1536-well tissue culture treated black solid bottom plates using a Multidrop dispenser. After the assay plates were incubated at a 37 C/5% CO2 incubator for 5 hours, 23 nL of compounds dissolved in DMSO, positive and negative controls was transferred to the assay plate by a pintool work station. The plates were incubated at 37 C for 40 hours. The luminescence intensity were measured at 0h, 8h, 16h, 24h, 32h and 40h time points using ViewLux plate reader during compound treatment.
On to `CC[C@H]1OC(=O)[C@H](C)[C@@H](O[C@H]2C[C@@](C)(OC)[C@@H](O)[C@H](C)O2)[C@H](C)[C@@H](O[C@@H]2O[C@H](C)C[C@H](N(C)C)[C@H]2O)[C@](C)(O)C[C@@H](C)CN(C)[C@H](C)[C@@H](O)[C@]1(C)O`, for which the Potency entry was “inactive”.

With `CN1C(CSCC(F)(F)F)Nc2cc(Cl)c(S(N)(=O)=O)cc2S1(=O)=O` (stereo not given), the Potency entry is “inactive”.

With `COC(OC)OC`, the Potency result is “inactive”.

Regarding `COc1cc(NC(C)CCCN)c2ncccc2c1` (stereo not given), the Potency result was “inactive”.

Turning to `CCCCCCCCCCCC(=O)OCC(O)CO` (stereo not given), the Potency result is “inactive”.

As to `CCC1CCC(CCC(=O)O)C1` (stereo not given), the Potency entry is “inactive”.

Consider `C=CCOC(=O)COCCC(C)C`, for which the Potency result is “inactive”.

Consider `COc1ccc(C2C(=O)c3ccccc3C2=O)cc1`, for which the Potency entry is “inactive”.

For `CC(=O)OCC1=C(C(=O)O)N2C(=O)[C@@H](NC(=O)CSc3ccncc3)[C@H]2SC1`, the Potency result is “inactive”.

In the case of `CC(C)N(C)C`, the Potency entry was “inactive”.

For the compound `CCOC(=O)c1c(N)sc2c1CCN(Cc1ccccc1)C2`, the Potency entry is “inactive”.

For the compound `Cc1ccc(N(CC2=NCCN2)c2cccc(O)c2)cc1`, the Potency result was “inactive”.

For `COc1ccc(C(=O)NCc2ccc(OCCN(C)C)cc2)cc1OC`, the Potency result is “inactive”.

In the case of `CC12CC3CC(C)(C1)CC(N)(C3)C2`, the Potency entry was “inactive”.

In the case of `CCCCOCCOC(=O)c1cccnc1`, the Potency entry is “inactive”.

As for `O=C1OC(=O)c2c(Br)c(Br)c(Br)c(Br)c21`, the Potency entry is “inactive”.

With `O=C(Oc1ccccc1)c1ccc2ccccc2c1O`, the Potency result is “inactive”.

For the compound `CC1CCc2nccnc21` (stereo not given), the Potency result is “inactive”.

Regarding `O=C(O)c1cc(Cl)cc(Cl)c1O`, the Potency entry was “inactive”.

With `O=C(C(=O)c1ccco1)c1ccco1`, the Potency result is “inactive”.

Regarding `O=C(O)CCCc1c[nH]c2ccccc12`, the Potency result was “inactive”.

On to `O=C(CCS)OCC(COC(=O)CCS)(COC(=O)CCS)COC(=O)CCS`, for which the Potency entry is “inactive”.

With `CC(C)(C(=O)c1cccnc1)c1cccnc1`, the Potency entry was “inactive”.

Take `CNc1c2c(nn1C)CCCC2`: the Potency entry is “inactive”.

As for `CCCCCCCCCCCCCCCC(=O)OCC`, the Potency entry is “inactive”.

On to `CC(=O)NNC(C)=O`, for which the Potency entry is “inactive”.

Regarding `ClC1=C(Cl)C1(Cl)Cl`, the Potency result is “inactive”.

Turning to `Cc1oc(=O)oc1COC(=O)[C@@H]1N2C(=O)[C@@H](NC(=O)[C@H](N)c3ccccc3)[C@H]2SC1(C)C`, the Potency result is “inactive”.

Regarding `CCN(CC)CCOC(=O)C(c1ccccc1)c1ccccc1`, the Potency entry is “inactive”.

On to `O=C(O)CO`, for which the Potency entry is “inactive”.

Consider `Cc1cccc(C)c1NC(=O)c1cc(S(N)(=O)=O)c(Cl)cc1O`, for which the Potency result is “inactive”.

In the case of `FC(F)(F)C(F)(F)C(F)(F)C(F)(F)CCI`, the Potency entry was “inactive”.

As for `CC(C)CC(O)CC(C)C`, the Potency entry is “inactive”.

Consider `CC(C)(C)C1(CCc2ccc(Cl)cc2)CO1` (stereo not given), for which the Potency entry was “inactive”.

For the compound `c1ccc(CCCc2ccncc2)cc1`, the Potency result was “inactive”.

Consider `Nc1ccc(F)cc1`, for which the Potency result is “inactive”.

Regarding `CC(C)C1CCC(C(=O)N[C@H](Cc2ccccc2)C(=O)O)CC1` (stereo not given in full), the Potency entry is “inactive”.

Take `COc1ccc(N)c([N+](=O)[O-])c1`: the Potency entry was “inactive”.

For `CCOC(=O)C(C)O` (stereo not given), the Potency result is “inactive”.

Regarding `O=C(NC(Cc1cc(=O)[nH]c2ccccc12)C(=O)O)c1ccc(Cl)cc1` (stereo not given), the Potency result was “inactive”.

The record behind these values is PubChem BioAssay (Tox21).
